# This is a sample that favours compounds with a hit; in the whole collection about 2.4% have one here.
# FEN1 inhibitor: inhibitors of human flap endonuclease 1 | P39748 | Recombinant FEN1 flap cleavage, fluorescence, 15 min | Potency, µM (highest dose often 114 µM), most hits filed as inhibitors | 0.35% of 390,000 active | AID 588795; also: nearly all actives have a fitted effect of over 65% in size
#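 Nuclease activity of 10 nM FEN1 was measured after 15 min of room-temperature exposure to titrated compounds, by adding 50 nM flap substrate and reading plates at 0 and 15 min.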
# WRN helicase inh: WRN helicase (human) inhibition | 0.46% of 360,000 active | Potency, µM (titrated, usually from 114 µM), most hits filed as inhibitors | WRN helicase unwinding, fluorescent forked duplex, kinetic | AID 651768; also: nearly all actives have a fitted effect of over 55% in size
#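 WRN at 20 nM final preincubated with compound 15 min at room temperature; reaction started with 100 nM fluorophore/quencher forked duplex oligonucleotide and 2 mM ATP final. Unwinding followed kinetically by red fluorescence (ex 525, em 598 nm).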
# POLK inh: inhibitors of human DNA polymerase kappa; AID 588579; 0.53% of 400,000 active; purified Pol kappa, fluorescent DNA synthesis assay, 10 min; Q9UBT6; Potency, µM (highest dose often 107 µM), hits mostly inhibitors
#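 Here, compound and 10 nM enzyme are combined for 15 min at room temperature; adding 50 nM substrate (final) starts DNA synthesis, tracked by fluorescence at 0 and 10 min against buffer-only wells.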
# Pol beta inh: inhibitors of human DNA polymerase beta; P06746; Pol beta primer extension/strand displacement, fluorescence kinetic; Potency, µM (top dose mostly 114 µM), actives largely listed as inhibitors; 1.3% of 340,000 active; AID 485314
#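 Pol beta (10 nM) and compounds were preincubated 15 min at room temperature, then 50 nM substrate (final) started primer extension/strand displacement. Reads were taken at 0 and 10 min; concentration-response data were fitted to a four-parameter Hill equation.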
# Pol iota inh: inhibitors of human DNA polymerase iota. Pol iota fluorescent replication assay, 10 min. Q9UNA4. Potency, µM (highest dose often 115 µM), most hits filed as inhibitors. 1% of 390,000 active. AID 588590
#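 Fluorescent replication assay read twice, at 0 min and 10 min after adding 50 nM (final) substrate. Enzyme (10 nM) and compounds were first incubated 15 min at room temperature; enzyme-free buffer wells were negative controls.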
# Pol eta inh: inhibitors of human DNA polymerase eta. Q9Y253. recombinant Pol eta, fluorescent DNA replication assay. Potency, µM (highest dose often 114 µM), actives largely listed as inhibitors. 1.2% of 390,000 active
#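 Pol eta at 10 nM preincubated with compounds 15 min at room temperature; reaction started with fluorescent substrate (50 nM final) and read kinetically at 0 and 10 min.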
# Numbers stand for hits; 0 = inactive; ? = inconclusive; - = not tested or not shown; [ ] = another dose, or the depositor's remark. Calls follow the shape of the dose curve; as a rule, active = well fitted curve in the direction sought with a large enough effect; inconclusive = small, poorly fitted or top-dose-only effect, or another doubt; inactive = no such curve, though single readings can be large; an effect the other way counts as inactive or inconclusive.
SMILES,FEN1 inhibitor,WRN helicase inh,POLK inh,Pol beta inh,Pol iota inh,Pol eta inh
COc1cc2ccc(=O)oc2c(O)c1O,8.9µM,0,50µM,-,?,0
CCn1c(SCC(=O)N/N=C/C=C/c2ccco2)nnc1-c1ccc(OC)cc1,0,0,0,25.1µM,0,0
CC12CCC=CC1C(c1ccc(F)c(/C=C/c3ccccc3)c1)N(Cc1ccccc1)C2=O (stereo unspecified),0,-,0,-,0,-
OC[C@H]1NC[C@@H](O)[C@@H](O)[C@@H]1O,-,-,0,-,-,-
O=C(O)c1cc(-c2ccc(/C=N/N3C(=O)C4C5C=CC(CC5)C4C3=O)o2)ccc1Cl (stereo unspecified),0,0,0,0,0,50.1µM
Cc1cccn2c(=O)c3cc(S(=O)(=O)c4ccccc4)c(=N)n(Cc4ccco4)c3nc12,0,0,0,8.9µM,0,0
CN1/C(=C\C=N\O)C(C)(C)c2ccccc21,0,0,0,0,0,0
COc1ccccc1CNC(=O)CCNS(=O)(=O)c1ccc2[nH]c(=O)oc2c1,0,0[11.6 µM],0,?,0,79.4µM
CC1CN(C2=Nc3cccc4cccc2c34)CC(C)O1 (stereo unspecified),0,0[11.6 µM],0,0,25µM,0
COc1ccc(Nc2cc(C(=O)NCCCN(C)Cc3ccccc3)c3ccccc3n2)cc1OC,0,-,0,?,0,0
COc1ccc(S(=O)(=O)NCCC(=O)NC2CCCCC2C)cc1[N+](=O)[O-] (stereo unspecified),0,0[11.6 µM],0,-,50µM,0
C=CC[n+]1ccc(/C=C2\C=Cc3cc(C)ccc3N2CC)c2ccccc21,?,39.8µM,50.1µM,?,?,0
CN(CCO)c1cc(Sc2nc3ccccc3s2)c2nonc2c1[N+](=O)[O-],0,?,0,0,22.4µM,0
OC1c2ccccc2N=C2CCCN21 (stereo unspecified),-,-,0,-,-,-
CSc1ccc2nnc(-c3ccc(C)cc3)n2n1,0,-,0,-,0,-
Cc1ccc(S(=O)(=O)N2CCCCC2C(=O)NCc2ccco2)cc1 (stereo unspecified),0,0,0,0,89µM,?
O=C(COc1ccccc1C(=O)OCC(=O)N1CCOCC1)Nc1ccc(Br)cc1,0,-,0,-,?,-
CC1(C)CC(=O)C(N=Nc2cc(S(=O)(=O)N3CCOCC3)ccc2Cl)=C(O)C1,0,0,0,22.4µM,0,0
C(=Nc1ccc(/C=C/c2ccnc3ccccc23)cc1)c1ccco1,0,-,0,-,0,-
CC(=O)Oc1ccc2occ(-c3ccccc3)c2c1,0,0,0,56.2µM,0,0
Cc1ccc2nc3sc(C(=O)Nc4c(C)[nH]c(=O)[nH]c4=O)c(N)c3cc2c1,?,0,0,50.1µM,0,?
CN(C)c1ccc(/C=C/c2nc3ccccc3s2)c(Cl)c1,0,-,0,-,0,-
COc1ccccc1OC(=O)CCc1nc2ccccc2s1,0,0,?,?,15.8µM,?
Cc1cc(N=NC(=O)c2ccccc2)ccc1O,0,0,0,0,?,0
COc1ccccc1/C=C/c1ccnc2ccccc12,0,-,0,-,0,-
SMILES,FEN1 inhibitor,WRN helicase inh,POLK inh,Pol beta inh,Pol iota inh,Pol eta inh
CC(=O)c1ccccc1OCC(O)CN1CCN(CCN2C(=O)c3cccc4cccc(c34)C2=O)CC1 (stereo unspecified),?,0,0,40µM,0,0
Cc1ccc(N2CC(C(=O)Nc3ccccn3)CC2=O)cc1 (stereo unspecified),0,0,0,0,0,0
CCOc1cc(C2C(C#N)=C(N)Oc3n[nH]c(-c4ccccc4)c32)ccc1O (stereo unspecified),0,0,0,0,25.1µM,0
COc1ccc(C)cc1NC(=O)NNC(=O)c1cc2ccccc2cc1O,0,0,0,79µM,0,0
Cc1cc([N+](=O)[O-])c(C)cc1-c1ccc(/C=N/n2cnnc2)o1,0,0,0,0,0,?
COC(=O)c1cccc(NC(=O)CSc2nc(O)c(-c3ccccc3)c(=O)[nH]2)c1,0,0[11.6 µM],?,?,?,25µM
Nc1c(-c2nc(-c3ccccc3)no2)nnn1CC(=O)Nc1cccc(F)c1,0,-,0,14µM,0,0
CC(/C=C1\SC(=S)N(NC(=O)c2ccc(C)cc2)C1=O)=C\c1ccccc1,0,0,0,0,0,0
O=C(C[n+]1cccc(Cl)c1)c1ccc(F)cc1,0,-,0,-,0,-
CN(C)C(=O)CCSC(SCCC(=O)O)c1cccc(/C=C/c2ccc3ccc(Cl)cc3n2)c1 (stereo unspecified),-,-,0[19.4 µM],-,-,-
O=c1c2c3nc4ccccc4nc3n(/N=C/c3ccco3)c2ncn1CCC1=CCCCC1,0,?,?,28µM,22µM,?
O=C(CCCOc1ccc(Cl)cc1Cl)Nc1ccccc1C(=O)O,0,0,0,0,0,0
COc1ccc(CNc2ccccc2C(=O)NCc2ccccc2)cc1COc1ccc(NC(C)=O)cc1,0,-,0,-,0,-
CCN=C1S/C(=C/c2ccc(-c3ccc(Cl)cc3C(=O)O)o2)C(=O)N1CC,?,0,0,0,0,35µM
CCN(c1ccc(NC(=O)COC(=O)/C=C/c2ccco2)cc1)C(C)C,0,0,0,-,0,0
O=C(Nc1ccc(F)cc1)c1ccc(=O)[nH]n1,0,0,0,0,0,0
O=S(=O)(Cc1ccccc1)N1CCN(c2nc(-c3cccs3)nc3ccccc23)CC1,0,-,0,-,0,-
CC[C@H](C)[C@H](NC(=O)[C@H](CCC(=O)O)NC(=O)[C@@H](N)CO)C(=O)N[C@@H](CCC(N)=O)C(=O)N[C@@H](CC(C)C)C(=O)N[C@@H](CCSC)C(=O)N[C@@H](Cc1cnc[nH]1)C(=O)N[C@@H](CC(N)=O)C(=O)N[C@@H](CC(C)C)C(=O)NCC(=O)N[C@@H](CCCCN)C(=O)N[C@@H](Cc1cnc[nH]1)C(=O)N[C@@H](CC(C)C)C(=O)N[C@@H](C)C(=O)N[C@@H](CO)C(=O)N[C@H](C(=O)N[C@@H](CCC(=O)O)C(=O)N[C@@H](CCCNC(=N)N)C(=O)N[C@@H](CCSC)C(=O)N[C@@H](CCC(N)=O)C(=O)N[C@@H](Cc1c[nH]c2ccccc12)C(=O)N[C@@H](CC(C)C)C(=O)N[C@@H](CCCNC(=N)N)C(=O)N[C@@H](CCCCN)C(=O)N[C@@H](CCCCN)C(=O)N[C@@H](CC(C)C)C(=O)N[C@@H](CCC(N)=O)C(=O)N[C@@H](CC(=O)O)C(=O)N[C@H](C(=O)N[C@@H](Cc1cnc[nH]1)C(=O)N[C@@H](CC(N)=O)C(=O)N[C@@H](Cc1ccccc1)C(=O)O)C(C)C)C(C)C,-,-,0,-,-,-
NS(=O)(=O)c1ccc(CNC(=O)/C=C/c2ccco2)cc1,0,?,?,22.4µM,?,17.8µM

# Screening data (PubChem)
